High-throughput results deposited in PubChem BioAssay by National Center for Advancing Translational Sciences (NCATS).
Compounds with a hit are over-represented: about 17% of the library has one in this group of screens.
HT1080-NT tox: kills 2HG-producing HT-1080-NT fibrosarcoma cells. HT-1080-NT fibrosarcoma viability, CellTiter-Glo ATP luminescence, 48 h. Potency, µM (top dose mostly 46.1 µM), usual class: cytotoxic. 360,000 tested, 1.6% active;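 note: NT is the 2HG producing partner of a matched IDH1 knockdown line; nearly all actives have a fitted effect of over 55% in size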
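Luminescent CellTiter-Glo readout after 48 hours of compound exposure at 37 degrees C defined viability of HT-1080-NT cells. Activity was normalized to DMSO wells and cell-free media wells; concentration-response curves were fitted and assigned curve classes.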
HT1080 IDH1KD tx: HT-1080 IDH1 knockdown cell toxicity (counter line). Potency, µM (highest dose often 46.1 µM), hits mostly cytotoxic. 360,000 tested, 2% active. HT-1080 IDH1 knockdown viability, ATP luminescence, 48 h
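% activity derives from luminescence (CellTiter-Glo), normalised to DMSO and no-cell wells. HT-1080-IDH1KD cells, 750/well, had 48 h compound exposure at 37 °C.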
HepG2 viability: counter-screen for TGF-b inhibitors: cytotoxicity in HepG2 cells | HepG2 CAGA-GFP viability, ATP luminescence, 18 h | Potency, µM (series often up to 46.1 µM), usual class: cytotoxic | 410,000 tested, 0.76% active
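CellTiter-Glo luminescence gave cytotoxicity after 18 hours at 37 degrees C. The cells were HepG2 CAGA-GFP in 1% FBS DMEM, stimulated with 500 pg/mL TGF-beta after compound addition. %Activity was normalised to no-cell wells (complete cell-killing) and DMSO (no toxicity), and curves were fitted and classified.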
TDP1 cell CPT: growth inhibition of DT40 Tdp1-/-;hTDP1 cells with camptothecin (screen for TDP1 inhibitors) | Potency, µM (series often up to 46.2 µM), most hits filed as inhibitors | 420,000 tested, 12% active | chicken DT40 Tdp1-/-;hTDP1 cells + 20 nM CPT, ATP luminescence, 48 h; note: nearly all actives have a fitted effect of over 55% in size
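Chicken DT40 Tdp1-/- cells stably complemented with human TDP1 were seeded at 400 cells/well in medium containing 20 nM camptothecin, exposed to pin-transferred compounds, and grown at 37 °C for at least 48 hr. Viability was read as ATP luminescence.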
TDP1 cell noCPT: qHTS for Inhibitors of human tyrosyl-DNA phosphodiesterase 1 (TDP1): qHTS in cells in absence of CPT; DT40 Tdp1-/- hTDP1 cells, no CPT, ATP luminescence, 48 h; Potency, µM (titrated, usually from 46.2 µM), most hits filed as inhibitors; 420,000 tested, 15% active; AID 686978, 2013; note: nearly all actives have a fitted effect of over 55% in size
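Cells were dispensed at 400 per well, compounds added by pin tool, plates incubated ≥48 hr at 37 °C, then CellTiter-Glo added for 30 min at room temperature before luminescence reading. Line: DT40 Tdp1-/- complemented with hTDP1; camptothecin omitted.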
TGFb inhibitor: blocks TGF-b signaling; HepG2 CAGA-GFP TGF-b/SMAD3 reporter, GFP fluorescence, 18 h; TGF-beta stimulated, 500 pg/mL final; Potency, µM (top dose mostly 46.1 µM), usual class: inhibitors; 410,000 tested, 1.2% active; AID 588855; note: nearly all actives have a fitted effect of over 65% in size
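GFP signal (ex488/em500-530) from TGF-beta-stimulated HEPG2 CAGA-GFP cells, 500 pg/mL final, 18 h at 37 degrees C in DMEM plus 1% FBS, normalized to unstimulated and DMSO-stimulated controls.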
Numbers stand for hits; - = inactive; ? = inconclusive; . = no result given; [ ] = another dose, or the depositor's remark. Calls come from the whole dose curve; as a rule, active = well fitted curve in the direction sought with a large enough effect; inconclusive = small, poorly fitted or top-dose-only effect, or another doubt; inactive = no such curve, though single readings can be large; an effect the other way counts as inactive or inconclusive.

SMILES | HT1080-NT tox | HT1080 IDH1KD tx | HepG2 viability | TDP1 cell CPT | TDP1 cell noCPT | TGFb inhibitor
O=C(NCCc1csc(-c2ccc(F)cc2)n1)c1c(F)cccc1Cl | . | . | - | 23µM | ? | -
O=C(CN1C(=O)COc2ccc(S(=O)(=O)N3CCCCCC3)cc21)Nc1cccc(Cl)c1 | . | . | - | ? | 20.6µM | ?
CCc1ccc2[nH]c(=O)c(CN(Cc3ccccc3)Cc3nnnn3Cc3ccccc3)cc2c1 | . | . | - | ? | ? | -
O=c1ccccn1Cc1c(Cl)cccc1Cl | - | - | - | - | - | -
Cc1cc(=O)n(C)c2ccc(S(=O)(=O)N3CCOCC3)cc12 | - | - | - | - | - | -
Cc1cc(C)cc(NC(=S)NCCSc2ccc(Cl)cc2)c1 | ? | ? | - | ? | 21µM | ?
O=C(CSc1nc2ccc(Cl)cc2[nH]1)NCCc1ccccc1 | - | - | - | ? | 21µM | ?
Cc1ccc(NC(=O)C(=O)NCC(c2cccnc2)N2CCN(Cc3ccccc3)CC2)cc1 (stereo not drawn) | . | . | - | 23µM | 18µM | -
O=S(=O)(c1cccc(Cn2nnc(-c3ccccc3)n2)c1)N1CCOCC1 | - | - | - | 23µM | 21µM | -
CCOc1ccc(CCNC(=O)c2cccc(-n3c(C)nc4cccnc43)c2)cc1 | . | . | - | 23µM | 16µM | -
C=CCNC(=O)c1onc(CSc2cc(C)cc(C)c2)c1C(=O)NCC=C | - | - | - | ? | 18µM | ?
CC(C)OC(=O)C(C)Oc1ccc(C(=O)NCCc2ccccc2)cc1 (stereo not drawn) | - | - | - | - | - | -
O=C(C1CCCN(S(=O)(=O)c2ccc(Br)cc2)C1)N1CCN(Cc2ccccc2)CC1 (stereo not drawn) | - | - | - | 16.4µM | ? | ?
CC(C)OC(=O)c1ccc(NC(=O)c2ccco2)cc1 | - | - | - | 18.4µM | 23.1µM | -
C[C@@H]1O[C@@H](O[C@@H]2[C@@H](O)[C@H](OCCc3ccc(O)c(O)c3)O[C@H](CO)[C@H]2OC(=O)/C=C/c2ccc(O)c(O)c2)[C@H](O)[C@H](O)[C@H]1O | - | - | - | - | - | -
CCOC(=O)C1=CCC(c2ccccc2C(F)(F)F)N(S(=O)(=O)c2ccc(C)cc2)C1 (stereo not drawn) | - | ? | - | 23.1µM | 23.1µM | -
C=CCn1c(SCC(=O)c2ccc(Cl)s2)nc2ccccc2c1=O | - | - | - | ? | ? | -
CCN(CC)c1cc(CS(=O)c2ccccc2)nc(-c2ccccc2)n1 (stereo not drawn) | - | - | - | 21µM | ? | -
Cc1ccc(CC(=O)N(Cc2ccccc2)c2ccccn2)cc1 | - | - | - | ? | ? | -
O=S(=O)(c1ccc(Cl)cc1)N1CCOCC1 | . | . | - | - | - | -
Cc1ccc(C(=O)/C=C/Nc2ccccc2C(N)=O)cc1 | - | - | - | - | - | -
CC1(C(=O)NS(=O)(=O)c2ccc(Cl)cc2)CCN1C(=O)C1(c2ccc(Cl)cc2)CCC1 (stereo not drawn) | - | - | - | 20.6µM | ? | -
Cc1ccc(Cl)cc1NC(=O)Nc1c(C)n(C)n(-c2ccccc2)c1=O | - | - | - | - | - | -
CCOc1ccc(C(=O)N(c2ccccn2)C2CCCCC2)cc1 | - | - | - | ? | - | -
COc1ccc(-c2cn3nc(N4CCC(C(=O)Nc5cccc(OC)c5)CC4)sc3n2)cc1 | . | . | - | ? | - | -
SMILES | HT1080-NT tox | HT1080 IDH1KD tx | HepG2 viability | TDP1 cell CPT | TDP1 cell noCPT | TGFb inhibitor
C=CCNC(=O)Nc1ccc(Cl)cn1 | - | - | - | - | - | -
CN(CC(=O)Nc1ccc(Cl)c(C(F)(F)F)c1)C(=O)C1CC(=O)N(C2CCCC2)C1 (stereo not drawn) | - | - | - | ? | ? | -
O=c1c(-c2cc(F)cc(F)c2)nc2cncnc2n1C1CC1 | . | . | . | - | - | .
CN=C1c2cc3cc(OC)ccc3n2CCN1Cc1ccccc1 | 16µM | 23µM | - | 3.3µM | 2.9µM | ?
O=C(CCc1ccccc1)NC(=S)Nc1ccc(S(=O)(=O)N2CCOCC2)cc1 | - | - | - | ? | 16.4µM | -
O=C(OCC(=O)N1CCc2ccccc21)c1c2c(nc3ccccc13)CCCC2 | - | ? | - | 16µM | 23µM | -
CCn1nc(NS(=O)(=O)c2ccc([N+](=O)[O-])cc2)c2cc3ccccc3nc21 | - | - | - | - | - | -
CCC(Oc1nc2ccccc2nc1-c1ccccc1NC(C)=O)C(=O)c1ccccc1 (stereo not drawn) | - | - | - | ? | ? | -
O=C(CCSc1ccc(Cl)cc1)N1CCN(c2ncccn2)CC1 | - | - | - | 13µM | ? | -
COC(=O)NCC(c1ccco1)N1CCN(c2ccccc2)CC1 (stereo not drawn) | - | - | - | - | - | -
CC(O)(c1cccc(F)c1)c1nc(-c2cccc(F)c2)cs1 (stereo not drawn) | ? | ? | - | ? | ? | 7.94µM
OCCN1CCN(c2nc(-c3ccccc3O)nc3ccccc23)CC1 | ? | ? | - | - | 16µM | ?
CC(C)(C)[C@@H]1CCC(=O)N(CC[C@H](Sc2ccccc2)c2ccccc2)CC1 | - | - | - | 16µM | 21µM | ?
COCCn1nnnc1CN(CCc1ccccc1)Cc1cc2cc(OC)ccc2[nH]c1=O | - | ? | - | ? | - | -
Cc1ccc(C(=O)c2cc(C)sc2N)cc1 | - | - | - | - | - | ?
COc1ccc(-c2cc(C3CC3)nc(SCC(=O)c3cccs3)c2C#N)cc1 | - | - | - | ? | 11.6µM | -
CCOC(=O)[C@]12CCC=C1N(Cc1cccc3ccccc13)C(=O)[C@H](CC(=O)N1CCN(C(=O)C3CC3)CC1)C2 | - | - | . | ? | ? | .
CCCSc1ncc(Cl)c(C(=O)Nc2ccc(S(=O)(=O)N3CCCCC3C)cc2)n1 (stereo not drawn) | . | . | - | ? | 8.2µM | .
Cc1cc(O)cc(O)c1/C=N/NC(=O)c1ccc2c(c1)OCCO2 | ? | 13µM | - | 5.8µM | 6.5µM | -
COc1ccc(CCNc2nc(-c3ccncc3)cs2)cc1OC | - | - | - | 21µM | ? | ?
Cc1cc(=O)[nH]c(NN=Cc2cc(Br)ccc2O)n1 | - | ? | - | 2.6µM | 2.9µM | ?
